# According to the supplement of paper PMC8728848:
# The sample as a whole holds a higher share of the strongest signals than the screen did.
# B1: VLRB.aGPA.23-GCN4-biotin (Petromyzon marinus) (protein)
# chain: ACPSQCSCSGTEVNCAGKSLASVPAGIPTTTRVLYLNSNQITKLEPGVFDRLANLRELHLWGNQLVSLPPGVFDNLANLEKLWLNSNQLTSLPAGLFDRLVNLEHLGLCCMKLTELPSGAFDKLTRLKQLGLDQNQLKSIPDGAFARLPSLTHVWLHTNPWDCQCTDILYLSGWVAQHSSIVGEGWPWRHSPDSAKCSGTNTPVRAVTEASTSPSKCP
# Experiments:
# Experiment in all cases: glycan array binding signal (z-score within array); higher = stronger binding
# Conditions in all cases: glycan notation: IUPAC condensed, linker removed
# Fuc(a1-2)Gal = biological target: Fuc(a1-2)Gal
# Summary of the method: (§1)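 The binding signal is a Z-score computed within each array. Data were drawn from 3228 arrays in the Consortium for Functional Glycomics database, restricted to those with a known protein sequence. Scores were averaged over arrays of the same protein sequence at different concentrations or buffers, and over linkers, and negative values can be taken as non-binding.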
# Fuc(a1-2)Gal(b1-3)GalNAc = biological target: Fuc(a1-2)Gal(b1-3)GalNAc
# Summary of the method: as §1
# [1] = biological target: Fuc(a1-2)Gal(b1-4)GlcNAc(b1-2)[Fuc(a1-2)Gal(b1-4)GlcNAc(b1-4)]Man(a1-3)[Fuc(a1-2)Gal(b1-4)GlcNAc(b1-2)Man(a1-6)]Man(b1-4)GlcNAc(b1-4)GlcNAc
# Summary of the method: as §1
# [2] = biological target: Fuc(a1-2)Gal(b1-4)GlcNAc6S
# Summary of the method: as §1
# [3] = biological target: Fuc(a1-2)Gal6S(b1-3)GlcNAc6S
# Summary of the method: as §1
# [4] = biological target: Fuc(a1-2)[Gal(a1-3)]Gal(b1-3)GlcNAc(b1-2)Man(a1-3)[Fuc(a1-2)[Gal(a1-3)]Gal(b1-3)GlcNAc(b1-2)Man(a1-6)]Man(b1-4)GlcNAc(b1-4)[Fuc(a1-6)]GlcNAc
# Summary of the method: as §1
# [5] = biological target: Fuc(a1-2)[Gal(a1-3)]Gal(b1-3)GlcNAc(b1-3)GalNAc
# Summary of the method: as §1
# [6] = biological target: Fuc(a1-2)[Gal(a1-4)]Gal(b1-4)GlcNAc
# Summary of the method: as §1
# [7] = biological target: Fuc(a1-2)[GalNAc(a1-3)]Gal(b1-4)[Fuc(a1-3)]GlcNAc(b1-3)GalNAc
# Summary of the method: as §1
# Fuc(b1-3)GlcNAc = biological target: Fuc(b1-3)GlcNAc
# Summary of the method: as §1
# Gal(a1-2)Gal = biological target: Gal(a1-2)Gal
# Summary of the method: as §1
# Gal(a1-3)Gal = biological target: Gal(a1-3)Gal
# Summary of the method: as §1
# Gal(a1-3)Gal(b1-4)GlcNAc = biological target: Gal(a1-3)Gal(b1-4)GlcNAc
# Summary of the method: as §1
# [8] = biological target: Gal(a1-3)[Gal(a1-4)]Gal(b1-4)GlcNAc
# Summary of the method: as §1
# [9] = biological target: Gal(a1-4)Gal(b1-3)GlcNAc(b1-2)Man(a1-3)[Gal(a1-4)Gal(b1-3)GlcNAc(b1-2)Man(a1-6)]Man(b1-4)GlcNAc(b1-4)GlcNAc
# Summary of the method: as §1
# Gal(b1-2)Gal = biological target: Gal(b1-2)Gal
# Summary of the method: as §1
# Gal(b1-3)Gal(b1-4)GlcNAc = biological target: Gal(b1-3)Gal(b1-4)GlcNAc
# Summary of the method: as §1
# Gal(b1-3)GalNAc = biological target: Gal(b1-3)GalNAc
# Summary of the method: as §1
# [10] = biological target: Gal(b1-3)GalNAc(a1-3)[Fuc(a1-2)]Gal(b1-4)GlcNAc
# Summary of the method: as §1
# [11] = biological target: Gal(b1-3)GalNAc(b1-4)Gal(b1-4)Glc
# Summary of the method: as §1
# [12] = biological target: Gal(b1-3)GlcNAc(b1-6)Gal(b1-4)GlcNAc
# Summary of the method: as §1
# Gal(b1-3)GlcNAc6S = biological target: Gal(b1-3)GlcNAc6S
# Summary of the method: as §1
# [13] = biological target: Gal(b1-3)[GlcNAc(b1-6)]GalNAc
# Summary of the method: as §1
# [14] = biological target: Gal(b1-4)GlcNAc(a1-6)Gal(b1-4)GlcNAc
# Summary of the method: as §1
# [15] = biological target: Gal(b1-4)GlcNAc(b1-2)Man(a1-3)[Gal(b1-4)GlcNAc(b1-2)Man(a1-6)][GlcNAc(b1-4)]Man(b1-4)GlcNAc(b1-4)[Fuc(a1-6)]GlcNAc
# Summary of the method: as §1
# [16] = biological target: Gal(b1-4)GlcNAc(b1-2)Man(a1-3)[Man(a1-6)]Man(b1-4)GlcNAc(b1-4)GlcNAc
# Summary of the method: as §1
# [17] = biological target: Gal(b1-4)GlcNAc(b1-3)Gal(b1-3)GlcNAc
# Summary of the method: as §1
# [18] = biological target: Gal(b1-4)GlcNAc(b1-3)Gal(b1-4)GlcNAc(b1-3)Gal(b1-4)GlcNAc(b1-3)Gal(b1-4)GlcNAc(b1-2)[Gal(b1-4)GlcNAc(b1-3)Gal(b1-4)GlcNAc(b1-3)Gal(b1-4)GlcNAc(b1-3)Gal(b1-4)GlcNAc(b1-6)]Man(a1-6)[Gal(b1-4)GlcNAc(b1-3)Gal(b1-4)GlcNAc(b1-3)Gal(b1-4)GlcNAc(b1-3)Gal(b1-4)GlcNAc(b1-2)Man(a1-3)]Man(b1-4)GlcNAc(b1-4)[Fuc(a1-6)]GlcNAc
# Summary of the method: as §1
# Gal6P(b1-4)GlcNAc = biological target: Gal6P(b1-4)GlcNAc
# Summary of the method: as §1
# Gal6S(b1-3)GlcNAc = biological target: Gal6S(b1-3)GlcNAc
# Summary of the method: as §1
binder,measurement,setting,value
B1,glycan array binding signal (z-score),Fuc(a1-2)Gal,13.2
same,glycan array binding signal (z-score),Fuc(a1-2)Gal(b1-3)GalNAc,12.6
same,glycan array binding signal (z-score),[1],-0.082
same,glycan array binding signal (z-score),[2],-0.082
same,glycan array binding signal (z-score),[3],-0.055
same,glycan array binding signal (z-score),[4],-0.07
same,glycan array binding signal (z-score),[5],-0.083
same,glycan array binding signal (z-score),[6],-0.066
same,glycan array binding signal (z-score),[7],0.368
same,glycan array binding signal (z-score),Fuc(b1-3)GlcNAc,-0.075
same,glycan array binding signal (z-score),Gal(a1-2)Gal,0.157
same,glycan array binding signal (z-score),Gal(a1-3)Gal,-0.08
same,glycan array binding signal (z-score),Gal(a1-3)Gal(b1-4)GlcNAc,-0.079
same,glycan array binding signal (z-score),[8],-0.069
same,glycan array binding signal (z-score),[9],-0.073
same,glycan array binding signal (z-score),Gal(b1-2)Gal,3.68
same,glycan array binding signal (z-score),Gal(b1-3)Gal(b1-4)GlcNAc,0.046
same,glycan array binding signal (z-score),Gal(b1-3)GalNAc,0.232
same,glycan array binding signal (z-score),[10],-0.083
same,glycan array binding signal (z-score),[11],0.519
same,glycan array binding signal (z-score),[12],-0.077
same,glycan array binding signal (z-score),Gal(b1-3)GlcNAc6S,-0.09
same,glycan array binding signal (z-score),[13],-0.079
same,glycan array binding signal (z-score),[14],-0.077
same,glycan array binding signal (z-score),[15],-0.081
same,glycan array binding signal (z-score),[16],-0.076
same,glycan array binding signal (z-score),[17],-0.071
same,glycan array binding signal (z-score),[18],-0.071
same,glycan array binding signal (z-score),Gal6P(b1-4)GlcNAc,-0.084
same,glycan array binding signal (z-score),Gal6S(b1-3)GlcNAc,0.341
